Results on nine compounds are retold here after PubChem BioAssay (Tox21).

Values without a mark were called inactive. Inconclusive results are not listed. Active and inactive are the calls of the source. Unless noted, the call rests on the fitted dose curve; in most records, active means well fitted curve in the direction sought with a large enough effect in the repeat runs; inconclusive means weak or mixed curves; inactive means no such curve, though single readings can be large; an effect the other way counts as inactive or inconclusive.

Assay [1] can be described thus: A CellTox Green Cytotoxicity Assay to monitor cytotoxicity in HEK293 cells - 32 hour (AID 1224881). Further: nearly all actives have a fitted effect of over 40% in size. Summed up: (§1)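 Read-out: fluorescence of a cell-impermeant cyanine dye staining DNA of dead cells, proportional to cytotoxicity. HEK293, 600 cells/well with reagent, compound (23 nL DMSO) added after 5 h; reads at 0, 8, 16, 24, 32, 40 h.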
Assay [2] can be described thus: A CellTox Green Cytotoxicity Assay to monitor cytotoxicity in HepG2 cells - 0 hour (AID 1224882). Further: nearly all actives have a fitted effect of over 35% in size. Summed up: (§2)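 HepG2, 600 cells/well premixed w/ CellTox Green; 5 h settle, 37 C/5% CO2; pintool cpd add (DMSO); 37 C, 40 h; fluorescence read at 0, 8, 16, 24, 32, 40 h.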
Assay [3] in a line: A CellTox Green Cytotoxicity Assay to monitor cytotoxicity in HepG2 cells - 32 hour (AID 1224883). Further: nearly all actives have a fitted effect of over 50% in size. Summed up: as §2
Assay [4] in a line: A CellTox Green Cytotoxicity Assay to monitor cytotoxicity in HEK293 cells - 8 hour (AID 1224884). Further: nearly all actives have a fitted effect of over 35% in size. The essentials: as §1
Assay [5] can be described thus: qHTS RealTime-Glo MT Cell Viability Assay in HepG2 cells - 16 hour (AID 1224885). Further: nearly all actives have a fitted effect of over 50% in size. Summed up:
(§3)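 Compound treatment began 5 h after plating HepG2 cells (600/well) with NanoLuc luciferase and prosubstrate. Plates stayed at 37 C for 40 h; luminescence was captured at six time points, 0 h through 40 h.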
Background: qHTS replaces the single test concentration by a dilution series.

Assay [6] in a line: qHTS RealTime-Glo MT Cell Viability Assay in HEK293 cells - 24 hour (AID 1224886). Further: nearly all actives have a fitted effect of over 50% in size. Further: potency means the concentration at half of the fitted maximal effect. Summed up:
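Quantitative high-throughput screen of the Tox21 10K library in HEK293: cells and RealTime-Glo reagents plated together, compound added at 5 h, luminescence monitored through 40 h at 37 C.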

Assay [7] in a line: qHTS RealTime-Glo MT Cell Viability Assay in HEK293 cells - 8 hour (AID 1224887). Further: top concentration of the series differs between compounds; nearly all actives have a fitted effect of over 50% in size. The essentials: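 Luminescence readout at each listed time point; HEK293, 600 cells/well, RealTime-Glo MT reagent added with cells; compounds pinned (23 nL in DMSO) after 5 h at 37 C; continuous culture at 37 C.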
Assay [8] is described as follows: qHTS RealTime-Glo MT Cell Viability Assay in HepG2 cells - 0 hour (AID 1224889). Further: nearly all actives have a fitted effect of over 50% in size. The essentials:
as §3

A short description of assay [9]: A CellTox Green Cytotoxicity Assay to monitor cytotoxicity in HepG2 cells - 8 hour (AID 1224890). Further: nearly all actives have a fitted effect of over 45% in size. Summed up: as §2
A short description of assay [10]: qHTS assay to identify small molecule antagonists of the estrogen receptor alpha (ER-alpha) signaling pathway using the BG1 cell line in the presence of 0.1 nM 17-beta-estradiol - cell viability counter screen (AID 1259241). Further: nearly all actives have a fitted effect of over 40% in size. The essentials:
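Cytotoxicity counter-screen: live-cell protease activity measured by fluorescence (30 min reagent step) in the same wells. Cells were VM7Luc4E2 with endogenous ER-alpha and ERE-driven luciferase, treated 22 hr at 37C alongside 0.1 nM 17beta-estradiol final.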

Assay [11] is described as follows: qHTS assay to identify small molecule antagonists of the androgen receptor (AR) signaling pathway using the MDA cell line in the presence of 0.5 nM R1881 - cell viability counter screen (AID 1259242). Further: nearly all actives have a fitted effect of over 45% in size. Summed up: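 Live-cell protease fluorescence, CellTiter-Fluor, 30 min at 37C. Cells: MDA-kb2, 3,000/well, preincubated 5 hr. Compounds plus 0.5 nM R1881 final, 16 hr, 37C, 0% CO2.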

Assay [12] has as its target Estrogen receptor (Homo sapiens) (UniProt P03372). As to the kind of experiment: qHTS assay to identify small molecule antagonists of the estrogen receptor alpha (ER-alpha) signaling pathway using the BG1 cell line in the presence of 0.1 nM 17-beta-estradiol (AID 1259244). Further: nearly all actives have a fitted effect of over 50% in size. The essentials: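 Luminescence after ONE-Glo (30 min, room temperature) measured ERE-luciferase activity in VM7Luc4E2 cells treated 22 h with compound and 0.1 nM final 17beta-estradiol as stimulator.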

The nature of assay [13]: qHTS assay to identify small molecule phospholipidosis (PLD) inducers (AID 1259344; active means well fitted curve in the direction sought with a large enough effect; an effect the other way counts as inactive or inconclusive). Summed up:
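Image-based: LipidTOX Red pit count/intensity per well and per cell; HepG2, 24 h compound at 37 C, PFA fixation, Hoechst counterstain.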

Assay [14] is described as follows: qHTS assay to identify small molecule HDAC inhibitors (AID 1259364).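 Further: wild-type HCT-116 cells with endogenous class I/II HDAC activity; top concentration of the series differs between compounds; nearly all actives have a fitted effect of over 45% in size.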 Summed up: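 HCT-116 (wild type), 1,500 cells/well, overnight; compound 2 hr 37C 5% CO2; HDAC-Glo I/II reagent 30 min RT; luminescence readout.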
Assay [15] in a line: qHTS assay to identify small molecule HDAC inhibitors - cell viability counter screen (AID 1259365). Summed up:
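CellTiter-Glo luminescence (30 min, room temperature) reported viability after a 2 h compound exposure at 37 C. Cells: wild-type HCT-116, 1,500 per well, seeded the night before.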

Assay [16] is described as follows: qHTS assay to identify small molecule agonists of the sonic hedgehog signaling (Shh) pathway - cell viability counter screen (AID 1259366). Further: nearly all actives have a fitted effect of over 50% in size. Further: potency means the concentration at half of the fitted maximal effect. The essentials:
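Cytotoxicity counter screen: CellTiter-Fluor reagent added after 23 h compound exposure, then 1 h at 37C and fluorescence read. Cells were 3T3 Gli1-Luc, seeded 2,000 per well and dosed 4 h post-plating.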

A short description of assay [17]: qHTS assay to identify small molecule antagonists of the sonic hedgehog signaling (Shh) pathway - cell viability counter screen (AID 1259367). Further: nearly all actives have a fitted effect of over 55% in size. Summed up: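 Tox21 library chemicals were tested on a Gli1-Luc NIH/3T3 clone (2,000 cells/well) stimulated by conditioned medium; viability was quantified as fluorescence from CellTiter-Fluor reagent added at 23 hr.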
A short description of assay [18]: qHTS assay to identify small molecule agonists of the sonic hedgehog signaling (Shh) pathway (AID 1259368; calls by dose curve;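 further: NIH/3T3-derived 3T3Gli1-Luc cells carrying a stable Gli1-driven firefly luciferase reporter; series mostly up to about 92 µM; nearly all actives have a fitted effect of over 15% in size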). The essentials: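 Read-out: firefly luciferase luminescence from a Gli1 response element reporter stably integrated in NIH/3T3-derived 3T3Gli1-Luc cells, measured 30 min at room temperature after reagent addition. Compound exposure lasted 24 hr at 37 C, 5% CO2.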

A short description of assay [19]: A CellTox Green Cytotoxicity Assay to monitor cytotoxicity in HEK293 cells - 16 hour (AID 1224888). Further: nearly all actives have a fitted effect of over 35% in size. The essentials: as §1
Assay [20] deals with Androgen receptor (Homo sapiens) (UniProt P10275). In words: qHTS assay to identify small molecule antagonists of the androgen receptor (AR) signaling pathway using the MDA cell line in the presence of 0.5 nM R1881 (AID 1259243). Further: nearly all actives have a fitted effect of over 50% in size. Further: potency means the concentration at half of the fitted maximal effect. The essentials: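 MDA-kb2, MMTV-luc (AR/GR elements); 3,000 cells/well; cpd + 0.5 nM R1881 final; 16 hr 37C, 0% CO2; ONE-Glo 30 min RT; luminescence.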
Androgen receptor (Homo sapiens), sequence (P10275 whole entry, looked up): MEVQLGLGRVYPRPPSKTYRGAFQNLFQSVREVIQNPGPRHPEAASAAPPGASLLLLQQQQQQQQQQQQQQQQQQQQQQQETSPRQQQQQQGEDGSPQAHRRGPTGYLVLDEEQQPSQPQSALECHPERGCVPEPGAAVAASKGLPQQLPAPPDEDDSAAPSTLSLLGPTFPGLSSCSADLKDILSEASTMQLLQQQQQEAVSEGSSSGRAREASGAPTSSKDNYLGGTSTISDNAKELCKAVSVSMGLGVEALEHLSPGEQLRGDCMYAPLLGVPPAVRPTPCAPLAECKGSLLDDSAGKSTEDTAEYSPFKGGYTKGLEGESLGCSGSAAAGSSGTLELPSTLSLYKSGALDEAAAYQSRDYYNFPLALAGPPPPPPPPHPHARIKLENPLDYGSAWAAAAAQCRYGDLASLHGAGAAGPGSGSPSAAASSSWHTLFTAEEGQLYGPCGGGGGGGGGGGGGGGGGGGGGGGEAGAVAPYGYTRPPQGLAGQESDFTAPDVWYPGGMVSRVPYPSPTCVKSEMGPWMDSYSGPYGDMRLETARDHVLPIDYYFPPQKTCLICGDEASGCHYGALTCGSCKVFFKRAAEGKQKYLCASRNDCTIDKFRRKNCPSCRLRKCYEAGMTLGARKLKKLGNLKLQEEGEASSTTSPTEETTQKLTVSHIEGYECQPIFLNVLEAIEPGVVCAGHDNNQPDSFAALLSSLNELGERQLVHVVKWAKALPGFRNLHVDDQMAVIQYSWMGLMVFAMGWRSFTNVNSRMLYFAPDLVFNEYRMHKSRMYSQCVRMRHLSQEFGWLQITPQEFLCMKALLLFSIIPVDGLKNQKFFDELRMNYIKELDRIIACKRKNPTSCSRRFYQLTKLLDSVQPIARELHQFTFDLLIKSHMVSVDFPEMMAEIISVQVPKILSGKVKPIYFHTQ

Estrogen receptor (Homo sapiens), sequence (P03372 whole entry, looked up): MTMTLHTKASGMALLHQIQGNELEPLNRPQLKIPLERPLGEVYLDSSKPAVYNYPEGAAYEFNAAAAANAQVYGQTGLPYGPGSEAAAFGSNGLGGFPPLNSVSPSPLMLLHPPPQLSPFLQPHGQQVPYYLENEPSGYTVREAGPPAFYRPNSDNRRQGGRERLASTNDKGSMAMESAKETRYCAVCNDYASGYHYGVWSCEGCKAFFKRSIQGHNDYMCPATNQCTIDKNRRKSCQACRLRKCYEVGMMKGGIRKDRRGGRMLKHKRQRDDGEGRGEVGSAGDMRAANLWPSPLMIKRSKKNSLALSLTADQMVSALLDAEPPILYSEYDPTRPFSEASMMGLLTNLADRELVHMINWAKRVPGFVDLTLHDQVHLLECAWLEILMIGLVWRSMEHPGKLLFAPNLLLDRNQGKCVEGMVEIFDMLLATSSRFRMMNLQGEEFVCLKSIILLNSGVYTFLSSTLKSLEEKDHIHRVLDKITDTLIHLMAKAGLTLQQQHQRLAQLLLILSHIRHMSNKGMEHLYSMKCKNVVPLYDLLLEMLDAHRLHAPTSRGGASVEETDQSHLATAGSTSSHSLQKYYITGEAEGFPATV

Turning to `CC(=O)[C@H]1CC[C@H]2[C@@H]3CC[C@H]4C[C@H](O)CC[C@]4(C)[C@H]3C(=O)C[C@]12C`, the Potency result in assay [1], in assay [3], in assay [4], in [5], in [6] and in assay [7] was “inactive” each time. Moreover, the Potency result in [8], in [9], in assay [12], in [14], in assay [16] and in [17] was “inactive” each time. In addition, the result in assay [2], in assay [10], in [11], in assay [13], in [15] and in [18] was inactive.
For `O=[N+]([O-])c1cccc2c([N+](=O)[O-])cccc12`, the Potency entry in assay [1], in [3], in assay [4], in [5], in [7] and in [19] was “inactive” in each case. The Potency entry in [9], in assay [14], in [16] and in [17] was “inactive” throughout. The result in [2], in [15] and in assay [18] was inactive. The Potency was 49.2 µM (active) in assay [6] and 61.4 µM (active) in assay [20].
For the compound `Fc1cc(Br)ccc1CBr`, the Potency result in [1], in [3], in [4], in assay [5], in [7] and in [19] was “inactive” throughout. The Potency result in assay [8], in [9], in assay [20], in [12], in [14] and in [16] was “inactive” each time. Further, the Potency entry in assay [17] is “inactive”. Moreover, the result in assay [2], in assay [10], in assay [11], in [15] and in [18] was inactive.
In the case of `COc1cccc(C(=O)NN(C(=O)c2cc(C)cc(C)c2)C(C)(C)C)c1C`, the Potency result in [1], in assay [3], in assay [4], in [5], in assay [6] and in [7] was “inactive” throughout. Also, the Potency entry in [19], in assay [8], in assay [9] and in assay [14] was “inactive” each time. Also, the outcome in [2], in assay [11], in [15] and in assay [18] was inactive. Also, in [16], the Potency was 13.7 µM (active).
As to `CCCCCCBr`, the Potency entry in [1], in assay [3], in assay [4], in assay [5], in [6] and in assay [7] was “inactive” each time. Further, the Potency entry in assay [19], in assay [8], in assay [9], in assay [14] and in [16] was “inactive” in each case. Further, the outcome in assay [2], in [10], in assay [11], in assay [15] and in [18] was inactive.
Consider `CCCSP(=S)(OCC)Oc1ccc(Cl)cc1Cl` (centres undefined), for which the Potency result in assay [1], in [3], in assay [4], in assay [5], in assay [6] and in [7] was “inactive” in each case. Moreover, the Potency entry in [19], in assay [8], in [9], in assay [12], in assay [14] and in [16] was “inactive” in each case. Moreover, in assay [17], the Potency entry is “inactive”. Also, the call in assay [2], in assay [11], in assay [15] and in assay [18] was inactive.
In the case of `CS(=O)(=O)c1cc(C(F)(F)F)ccc1C(=O)c1cnoc1C1CC1`, the Potency entry in [1], in assay [3], in assay [4], in [5], in assay [6] and in assay [7] was “inactive” in each case. For the same compound, the Potency entry in assay [19], in assay [9], in assay [12], in assay [14], in assay [16] and in assay [17] was “inactive” in each case. Also, the compound was classed as inactive in [2], in [11], in assay [15] and in assay [18].
On to `CC(=O)CC(c1ccc(Cl)cc1)c1c(O)c2ccccc2oc1=O` (centres undefined), for which the Potency entry in assay [1], in [3], in [4], in [5], in [6] and in [7] was “inactive” each time. The Potency result in assay [19], in [8], in [9], in assay [12], in assay [14] and in assay [16] was “inactive” in each case. Also, the Potency result in [17] was “inactive”. The compound was classed as inactive in [2], in assay [11], in [15] and in [18].
For the compound `CCOP(=O)(OCC)OP(=O)(OCC)OCC`, the Potency result in assay [1], in assay [3], in assay [4], in [5], in [6] and in assay [7] was “inactive” each time. Further, the Potency entry in assay [19], in assay [8], in assay [9], in assay [20], in assay [14] and in assay [16] was “inactive” each time. Also, the Potency entry in [17] is “inactive”. The compound was called inactive in [2], in assay [11], in assay [15] and in assay [18].
